Laboratory results reported in PMC5540273 (PLoS ONE, 2017).

Columns and labels:
Settings in all cases: concentration: 1 μM, replicates: in singlicate; n = 1
WNK1 = tested on: WNK1
WNK2 = tested on: WNK2
WNK3 = tested on: WNK3
WNK4 = tested on: WNK4
YANK1 = tested on: T1, YANK1
T1 construct: gene STK32A

YANK2 = tested on: T2, YANK2
T2 construct: gene STK32B

YANK3 = tested on: T3, YANK3
T3 construct: gene STK32C

YES = tested on: T4, YES
T4 construct: gene YES1

YSK1 = tested on: T5, YSK1
T5 construct: gene STK25

YSK4 = tested on: T6, YSK4
T6 construct: gene MAP3K19
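Also: KINOMEscan kinase panel screen.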

| SMILES | %Inh (WNK1) | %Inh (WNK2) | %Inh (WNK3) | %Inh (WNK4) | %Inh (YANK1) | %Inh (YANK2) | %Inh (YANK3) | %Inh (YES) | %Inh (YSK1) | %Inh (YSK4) |
| --- | --- | --- | --- | --- | --- | --- | --- | --- | --- | --- |
| COc1cc(Nc2nccc(N3CCC(NS(=O)(=O)c4ccc(NC(C)=O)cc4)CC3)n2)cc(OC)c1OC [GSK1379825] | 0% | 16% | 25% | 23% | 2% | 7% | 0% | 39% | 16% | 32% |
| O=C(Nc1n[nH]c2nc(-c3ccccc3O)ccc12)C1CC1 [SB-711880] | 0% | 30% | 0% | 0% | 0% | 0% | 0% | 0% | 0% | 70% |
| CCn1c(-c2nonc2N)nc2c(-c3ccccc3)ncc(OCCCN)c21.O=C(O)C(F)(F)F.O=C(O)C(F)(F)F [GSK260205] | 22% | 14% | 32% | 15% | 99.4% | 87% | 50% | 28% | 23% | 99.6% |
| COC(=O)Nc1nc2ccc(Oc3ccc(CC(=O)Nc4cc(C(F)(F)F)ccc4F)cc3)cc2[nH]1 [GW680903] | 0% | 4% | 21% | 48% | 9% | 0% | 0% | 8% | 3% | 42% |
| Fc1cc(Cl)ccc1Nc1ccnc2cc(-c3ccc(CN4CCOCC4)o3)ccc12 [GW560109] | 10% | 4% | 1% | 8% | 8% | 21% | 24% | 84% | 0% | 71% |
| COC(=O)Nc1nc2ccc(Oc3ccc(NC(=O)Nc4cc(C(F)(F)F)ccc4F)cc3)cc2[nH]1.Cl [GW654607] | 25% | 27% | 26% | 15% | 21% | 0% | 100% | 48% | 25% | 97.2% |
| CC(C)NCC(Cc1ccccc1)NC(=O)c1cc(Br)c(-c2ccnc3[nH]ccc23)s1.Cl.Cl (stereo not shown) [GSK1383281] | 0% | 0% | 0% | 18% | 21% | 0% | 0% | 0% | 40% | 83% |
| Cc1ccc(Nc2ccnc(Nc3ccc(C)c(F)c3)n2)cc1O.Cl [GW582868] | 41% | 12% | 31% | 49% | 1% | 0% | 1% | 53% | 0% | 25% |
| COc1cccc(C2=C(Nc3cccc(O)c3)C(=O)NC2=O)c1 [SB-390771] | 13% | 25% | 7% | 35% | 0% | 0% | 2% | 15% | 16% | 43% |
| CN(C)CCNS(=O)(=O)c1ccc(-c2ccnc3[nH]ccc23)cc1 [GSK977620] | 0% | 0% | 0% | 0% | 21% | 0% | 27% | 16% | 78% | 88% |
| Cc1ccc(NC(=O)c2ccnc(N3CCCCC3)c2)cc1-c1ccc(C(=O)NCC2CC2)cc1 [GW775610] | 0% | 9% | 0% | 0% | 0% | 10% | 0% | 0% | 0% | 0% |
| COc1cccc(CC(=O)N2CCc3cc(-c4cn(C)c5ncnc(N)c45)ccc32)c1 [GSK2608899] | 21% | 52% | 54% | 12% | 13% | 0% | 8% | 16% | 17% | 96.9% |
| CN(C)c1ncnc2nc[nH]c12 [SKF-31736] | 15% | 0% | 10% | 13% | 0% | 0% | 0% | 0% | 0% | 10% |
| Cn1cc(-c2cnc(N)c3c(-c4ccc5c(c4)CCN5C(=O)Cc4ccccc4)csc23)cn1 [GSK2593074] | 0% | 0% | 0% | 0% | 0% | 0% | 0% | 55% | 6% | 43% |
| Nc1ncnc2scc(-c3ccc(NC(=O)Cc4cc(F)ccc4F)cc3)c12.O=C(O)C(F)(F)F [SB-731254-M] | 0% | 0% | 0% | 25% | 89% | 90.1% | 28% | 29% | 0% | 97.8% |
| CCNC(=O)/C=C/c1n[nH]c2cc(Sc3ccccc3C(=O)NC)ccc12 | 0% | 5% | 0% | 10% | 17% | 0% | 0% | 20% | 0% | 86% |
